AHR act = human AHR activation; P35869; activation, % at 5 µM; AHR-responsive luciferase reporter cells, luminescence; 320,000 tested, 2.5% active; in the data active = activation above about 47%;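 also: 0% = vehicle wells and 100% = reference agonist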
Target sequence (P35869 whole entry, looked up): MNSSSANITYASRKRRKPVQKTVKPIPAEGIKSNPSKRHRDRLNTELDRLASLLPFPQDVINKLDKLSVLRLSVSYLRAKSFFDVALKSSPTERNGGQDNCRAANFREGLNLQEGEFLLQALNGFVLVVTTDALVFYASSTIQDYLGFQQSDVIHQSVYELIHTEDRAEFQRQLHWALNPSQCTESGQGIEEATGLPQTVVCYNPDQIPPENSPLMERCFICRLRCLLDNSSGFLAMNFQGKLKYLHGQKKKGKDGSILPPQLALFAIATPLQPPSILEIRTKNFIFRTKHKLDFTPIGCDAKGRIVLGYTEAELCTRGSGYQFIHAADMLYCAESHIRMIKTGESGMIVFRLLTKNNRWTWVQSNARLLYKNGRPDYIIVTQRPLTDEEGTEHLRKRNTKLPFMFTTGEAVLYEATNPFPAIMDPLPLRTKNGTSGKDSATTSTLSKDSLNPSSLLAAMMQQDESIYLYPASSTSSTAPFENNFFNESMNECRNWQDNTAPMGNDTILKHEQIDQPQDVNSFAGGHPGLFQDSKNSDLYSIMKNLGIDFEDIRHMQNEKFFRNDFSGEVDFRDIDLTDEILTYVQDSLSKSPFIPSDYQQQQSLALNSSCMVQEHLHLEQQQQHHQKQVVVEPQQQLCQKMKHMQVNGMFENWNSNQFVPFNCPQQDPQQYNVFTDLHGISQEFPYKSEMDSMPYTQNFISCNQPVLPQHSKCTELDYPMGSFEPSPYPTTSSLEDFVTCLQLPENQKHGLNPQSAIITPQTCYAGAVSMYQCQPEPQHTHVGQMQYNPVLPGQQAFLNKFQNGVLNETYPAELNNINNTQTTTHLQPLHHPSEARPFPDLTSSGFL
SENP8 block-1 = SENP8 (human) protease inhibition; AID 602440; inhibition, % at 20 µM; 360,000 tested, 0.64% active; recombinant SENP8, Nedd8 substrate fluorescence; in the data active = inhibition mostly above about 40%, no sharp cut-off; inactive = mostly below about 27%
EBI2 antag = EBI2 (human) antagonism | EBI2 beta-arrestin recruitment, luminescence, 7a,25-OHC stimulated | 360,000 tested, 0.81% active | AID 651636 | P32249 | inhibition, % at 5 µM; in the data active = inhibition above about 38%;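 also: enzyme fragment complementation signal reports receptor beta-arrestin coupling in cells; 0% = agonist plus DMSO wells and 100% = wells without agonist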
SENP8 block-2 = SENP8 protease inhibition; Q96LD8; purified SENP8, Z-RLRGG-aminoluciferin cleavage, luminescence; inhibition, % at 10 µM; 330,000 tested, 1.2% active; AID 2540; in the data active = inhibition above about 50%
SENP7 block = SENP7 protease inhibition | Q9BQF6 | recombinant SENP7, Z-RLRGG-aminoluciferin luminescence, 40 min | inhibition, % at 5 µM | 330,000 tested, 1.5% active | AID 434973;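 active = inhibition above about 50% at the single test dose, limit read from the data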;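 also: plate controls were DMSO with enzyme for no effect and no enzyme buffer wells for full effect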
SENP6 block = inhibitors of human SENP6 protease | 330,000 tested, 1.8% active | AID 2599 | inhibition, % at 10 µM | Q9GZR1 | Recombinant SENP6 catalytic domain, aminoluciferin luminescence;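 active = inhibition above about 50% at the single tested dose, limit read from the data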;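 also: plate controls were DMSO wells with enzyme for no effect and DMSO wells lacking enzyme for full effect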
AHR act cf = human AHR activation, confirmation; shares compounds with AHR act; activation, % at 9 µM; AID 2845; human cells, AHR-responsive luciferase reporter, luminescence; 2,300 tested, 87% active; in the data active = activation above about 49%;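 also: HepG2 hepatoma cells carrying a DRE-driven firefly luciferase reporter; 0% = vehicle wells and 100% = reference agonist wells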
PXR counter = PXR activation, counter-screen for AHR activators | shares compounds with AHR act | cell-based PXR reporter, luciferase luminescence | 2,300 tested, 88% active | activation, % at 11.6 µM; in the data active = activation above about 11%;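 also: human hepatoma DPX-2 cells expressing full-length human PXR; 0% = DMSO and 100% = reference agonist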
* = called active by the depositor; . = not tested or not shown. Sampled rows, rich in hits. Any-hit rate of the full collection: about 5%.

SMILES | AHR act | SENP8 block-1 | EBI2 antag | SENP8 block-2 | SENP7 block | SENP6 block | AHR act cf | PXR counter
O=C(CCN1C(=O)c2ccccc2C1=O)Nc1ccc(-c2cn3ccsc3n2)cc1 | 102* | 27 | 2 | -1 | -3 | -19 | 125* | 25*
CCOc1ccccc1NC(=S)Nn1cnnc1 | 3 | 4 | -8 | -1 | 6 | -4 | . | .
O=C(Nc1ccc(Cl)cc1)[C@@H]1[C@@H]2C(=O)N(c3ccc(Cl)cc3)C(=O)[C@@H]2[C@H]2C=CC=NN21 | 98* | -23 | 4 | -7 | -6 | 4 | 63* | 13*
C(=C\c1ccccc1)/CN1CCN(C(c2cccc3ccccc23)c2nnnn2C2CCCC2)CC1 (stereo unspecified) | . | 22 | 30 | . | . | . | . | .
Fc1ccc2cnc(-c3cccnc3)cc2c1 | 89* | 6 | -4 | -6 | 5 | 2 | 87* | 26*
COc1ccccc1N=Cc1c(C)c(C#N)c2[nH]c3ccccc3n2c1=O | 11 | -408 | 5 | 1 | 2 | 15 | . | .
Brc1ccc(-c2nnc(-c3ccccc3)c(N3CCSCC3)n2)cc1 | 123* | 14 | 30 | 7 | 3 | 5 | 93* | 75*
Cc1ccc2cc3c(NC(=O)c4cccnc4)nn(C)c3nc2c1 | 114* | -445 | 1 | -9 | 12 | 0 | 93* | 14*
O=c1oc(-c2cccs2)nc2sc3c(c12)CCC3 | 2 | -127 | -3 | 15 | -16 | 23 | . | .
CCOc1ccc(CNS(=O)(=O)c2cccs2)cc1OCC | 2 | 5 | -5 | -5 | 11 | -13 | . | .
CC(=O)c1c(C)[nH]c(C(=O)Nc2ccc(F)cc2F)c1C | 98* | 8 | 3 | -8 | -7 | 0 | 131* | 38*
COc1ccc(NC(=O)CSc2nnc3c4c(nc(-c5ccccc5)n23)CC(C)(C)OC4)cc1 | 109* | 3 | 8 | -6 | 5 | -4 | 4 | 25*
C=CCN1C(=O)/C(=C/c2ccc(-c3ccc(F)cc3)o2)SC1=S | 9 | 23 | 10 | 2 | 1 | 3 | . | .
COc1cccc(/C=N/n2c(=O)[nH]c3ccccc32)c1OC | 118* | 18 | 20 | -3 | -1 | 5 | 94* | 18*
Cc1nn(-c2ccc(Cl)c(Cl)c2)c(=O)c2ccccc12 | 16 | -53 | 16 | -1 | 5 | 15 | . | .
Cc1cccc2c(=O)c(Br)c(C)n(Cc3ccccc3)c12 | 1 | 2 | -11 | 1 | -10 | -29 | . | .
COc1ccc(/C=C/C(=O)NC(=S)NNC(=O)c2cccs2)cc1 | 94* | -20 | -2 | -3 | -7 | -13 | 36 | 5
Cn1c(C(O)c2ccc(Cl)cc2)nc(Cl)c1Cl (stereo unspecified) | 88* | 13 | 5 | 1 | -5 | 13 | 114* | 71*
CCC1CCCN1Cn1cnc2c([nH]c3ccccc32)c1=O (stereo unspecified) | 84* | -140 | -11 | 6 | -2 | -3 | 78* | 54*
CC1(/[N+]([O-])=C/c2cccc(Cl)c2)CCCCC1=O (stereo unspecified) | 0 | 16 | 2 | -6 | 1 | -5 | . | .
COc1ccc2nnc(-c3ccc(C(F)(F)F)cc3)n2n1 | 81* | -37 | 6 | -4 | 1 | -19 | 105* | 18*
COc1ccc(S(=O)(=O)Nc2cc3c(C(C)=O)c(C)oc3c3ccccc23)cc1 | 92* | 28 | 1 | -5 | -7 | -4 | 76* | 255*
Cc1nn(-c2ccccc2)c(Cl)c1/C=N/N1CCN(c2ccccn2)CC1 | 161* | 12 | -6 | -4 | -3 | 1 | 4 | 27*
CCOC(=O)C1CCCN(C(=O)c2cccc(C(F)(F)F)c2)CC1 (stereo unspecified) | . | 23 | -10 | . | . | . | . | .
COc1cc(NC(=O)c2cc3ccccc3o2)c(OC)cc1Br | 44 | -122 | 13 | -1 | 9 | 13 | . | .
SMILES | AHR act | SENP8 block-1 | EBI2 antag | SENP8 block-2 | SENP7 block | SENP6 block | AHR act cf | PXR counter
COc1cccc(NC(=O)Cn2c(=O)n(C)c(=O)c3sc4c(c32)COC(C)(C)C4)c1 | 1 | 7 | -6 | -10 | 10 | -8 | . | .
COC(=O)c1ccc2nc(C3CCCCC3)c(CC(C)(C)C)n2c1 | . | 17 | 5 | . | . | . | . | .
CC1=C(C(=O)OCCOc2ccccc2)C(c2ccsc2)NC(=O)N1C (stereo unspecified) | 6 | 0 | -3 | 2 | 5 | 10 | . | .
Clc1cc(Cl)c2nc(N3CCCC3)sc2c1 | 88* | 8 | -3 | 29 | 36 | -1 | 95* | 28*
Cc1nnc(Nc2ccccn2)c2ccccc12 | 148* | 0 | -6 | -8 | 7 | -6 | 143* | 58*
O=C(COc1ccc2ccccc2c1)N/N=C/C1CC=CCC1 (stereo unspecified) | 85* | 12 | 28 | 2 | 6 | -4 | 47 | 12*
CC1CCCC/C1=N\NC(=S)Nc1cccnc1 (stereo unspecified) | 113* | 1 | -8 | 1 | -2 | -10 | 73* | 12*
CCCn1nc(NC(=O)c2cccs2)c2cc3ccccc3nc21 | 27 | 35 | 5 | -9 | -10 | 2 | . | .
O=C(Nc1ccc(Br)cc1)N1CCc2ccccc2C1 | 98* | 9 | 6 | -13 | -15 | 5 | 156* | 55*
COC(=O)CSc1nc2ccccc2o1 | -1 | 8 | 2 | 2 | 4 | -5 | . | .
CN(C)c1nc(-c2ccccc2)nnc1C(F)(F)F | 96* | 29 | 8 | -2 | 7 | -17 | 114* | 25*
COc1ccc(CN(C)Cc2c(O)ccc3ccccc23)cc1 | 17 | -105 | -6 | 5 | 3 | -1 | . | .
Cc1[nH]c2ccccc2c1/C=C/c1nc2ccccc2c(=O)[nH]1 | 166* | -406 | -30 | -16 | 3 | -5 | 91* | 55*
N/C(=N\c1nc2ccccc2o1)NC(=O)c1ccccc1 | 184* | 17 | -2 | -13 | 28 | 10 | 180* | 94*
COc1ccccc1NS(=O)(=O)c1cc(C(=O)NCC(c2ccco2)N2CCCCC2)ccc1C (stereo unspecified) | 5 | -5 | -6 | -12 | -3 | -12 | . | .
C=CCOc1c(Br)cc(/C=N/NC(N)=O)cc1OC | 89* | 7 | -2 | -12 | -3 | -12 | 112* | 25*
Cc1ccc(C)c(OCCC(=O)OC(C)C(=O)Nc2c(C)n(C)n(-c3ccccc3)c2=O)c1 (stereo unspecified) | 6 | 2 | -3 | -5 | -5 | -9 | . | .
COc1ccc2c(c1)O[C@H](c1ccc3c(c1)OCO3)[C@@H](O)C2=O | 87* | -3 | 2 | 2 | -11 | 7 | 95* | 26*
Cc1ccc(S(=O)(=O)N2C(=O)CCC2C(=O)O/N=C(\N)c2ccc([N+](=O)[O-])cc2)cc1 (stereo unspecified) | 3 | 0 | -18 | 13 | 1 | -5 | . | .
Cc1cc(-c2onc(C)c2C(N)=O)no1 | -1 | 5 | -10 | -3 | 0 | -27 | . | .
COCCNc1nc(NCc2ccc(C(C)C)cc2)c2sccc2n1 | . | 9 | -33 | . | . | . | . | .
O=c1[nH]c(CN2CCc3ccccc3C2)nc2ccccc12 | 85* | -14 | -7 | 18 | 18 | 48 | 100* | 67*
